Reference: PubChem BioAssay (EPA / NIEHS)
Values joined by “and” are separate entries in the source; they are usually repeats but may differ in a detail not shown here. Equal values may be shown once. Inconclusive results are not listed. Where a structure was tested more than once in an assay, its records may differ in their call. Active and inactive are the calls of the source. How the source made its calls, unless noted: active means hit-call score of the fitted dose curve at least 0.9, where 1 is the maximum; inactive means score below 0.9.

Columns and labels:
[1] = ATG_PBREM_CIS: Attagene CIS-FACTORIAL HepG2 Assay for human Phenobarbital-responsive Enhancer Module (PBREM) (AID 2282955); settings: HepG2 PBREM cis-reporter, Attagene multiplexed transcription; actives raise or lower the signal
Outline: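 Reporter mRNA read by RT-PCR, 6-FAM primer extension, HpaI digestion and capillary electrophoresis. Transfected HepG2 cells, 24 h compound exposure. Gain or loss of signal fitted bidirectionally relative to DMSO baseline.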

[2] = target: Paired box protein Pax-6 (Homo sapiens) (UniProt P26367); assay: ATG_Pax6_CIS: Attagene CIS-FACTORIAL HepG2 Assay for human Paired Box 6 (PAX6) (AID 2282956); settings: HepG2 CIS-FACTORIAL PAX6 reporter transcription, RNA readout; actives raise or lower the signal
Outline: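 DMSO-referenced bidirectional fits of reporter mRNA fluorescence; HepG2 with transient cis-promoter MRTUs, 24 h post-dose, RT-PCR plus capillary electrophoresis detection.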

[3] = ATG_PXRE_CIS: Attagene CIS-FACTORIAL HepG2 Assay for human Pregnane X Receptor Element (PXRE) (AID 2282957); settings: HepG2 Attagene CIS-FACTORIAL PXRE reporter, mRNA; actives raise or lower the signal
Outline: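 Fluorescent capillary electrophoresis of amplified reporter cDNA gave the signal, collected 24 h after dosing HepG2 cells that held transfected cis-element reporter constructs.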

[4] = ATG_PPRE_CIS: Attagene CIS-FACTORIAL HepG2 Assay for human Peroxisome Proliferator-activated Response Element (PPRE) (AID 2282958); settings: HepG2 PPRE cis-element reporter, Attagene transcription factor profiling; actives raise or lower the signal
Outline: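 Read-out: fluorescent reporter mRNA fragments resolved by capillary electrophoresis after RT-PCR. HepG2 cells carried transiently transfected PPRE-driven cis reporter constructs and were dosed for 24 h; gain or loss of signal fitted relative to DMSO.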

[5] = ATG_RORE_CIS: Attagene CIS-FACTORIAL HepG2 Assay for human RAR-related Orphan Receptor Element (RORE) (AID 2282959); settings: HepG2 Attagene cis-factorial RORE reporter, mRNA; actives raise or lower the signal
Outline: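 Readout: fluorescent reporter mRNA by RT-PCR plus capillary electrophoresis, 24 h after dosing transfected HepG2 cells. Endogenous transcription factor activity on a cis promoter element is measured. Gain or loss of signal fitted against DMSO.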

[6] = ATG_Sox_CIS: Attagene CIS-FACTORIAL HepG2 Assay for human SRY-box transcription factor (SOX) (AID 2282960); settings: HepG2 Attagene cis-factorial SOX reporter, mRNA; actives raise or lower the signal
Outline: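 Read-out: fluorescent RT-PCR products of SOX1-linked reporter transcripts resolved by capillary electrophoresis, fitted bidirectionally against DMSO. Transiently transfected HepG2 cells, 24 h after chemical exposure, endogenous transcription factor activity.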

[7] = target: Transcription factor Sp1 (Homo sapiens) (UniProt P08047); assay: ATG_Sp1_CIS: Attagene CIS-FACTORIAL HepG2 Assay for human Specificity Protein 1 (Sp1) (AID 2282961); settings: HepG2 Sp1 cis-reporter transcription, actives raise or lower the signal
Outline: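 Read-out: fluorescence of 6-FAM-labeled, HpaI-digested RT-PCR products separated by capillary electrophoresis. HepG2 cells carried transfected cis-element reporter units and were exposed to chemicals for 24 h; gain or loss of signal fitted relative to DMSO.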

[8] = ATG_SREBP_CIS: Attagene CIS-FACTORIAL HepG2 Assay for human Sterol Regulatory Element Binding (SREBP) (AID 2282962); settings: HepG2 Attagene cis-factorial SREBP reporter, mRNA; actives raise or lower the signal
Outline: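 In this cis-format assay, HepG2 liver cells express reporters controlled by promoter elements responsive to native transcription factors. Exposure lasts 24 h; reporter mRNA fluorescence from capillary electrophoresis gives the signal, fitted bidirectionally against DMSO.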

[9] = target: Signal transducer and activator of transcription 3 (Homo sapiens) (UniProt P40763); assay: ATG_STAT3_CIS: Attagene CIS-FACTORIAL HepG2 Assay for human Signal Transducer and Activator of Transcription 3 (STAT3) (AID 2282963); settings: HepG2, Attagene cis-factorial STAT3 reporter transcription; actives raise or lower the signal
Outline: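 Cis-factorial format: endogenous transcription factors in HepG2 drive transfected reporter units. After 24 h treatment, reporter RNA was reverse-transcribed, amplified, FAM-labelled and HpaI-digested before CE analysis; activity scored in both directions against DMSO.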

[10] = ATG_TA_CIS: Attagene CIS-FACTORIAL HepG2 Assay for human TA Basal Promoter (AID 2282964); settings: HepG2 Attagene CIS-factorial TA basal promoter reporter; actives raise or lower the signal
Outline: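 Background-control readout: TA basal promoter reporter mRNA, fitted in both directions relative to DMSO. Measured by RT-PCR and capillary electrophoresis 24 hours after treating HepG2 human liver cells transiently carrying multiplexed cis-regulated reporter constructs.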

[11] = ATG_TCF_b_cat_CIS: Attagene CIS-FACTORIAL HepG2 Assay for human T-Cell-Factor with beta-catenin (TCF/b-cat) (AID 2282965); settings: HepG2 TCF/beta-catenin cis-reporter transcription, actives raise or lower the signal
Outline: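 Measured: reporter mRNA in HepG2 transiently transfected with cis-promoter reporter units, 24 h after chemical addition. Fitting was bidirectional, DMSO as negative control.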

[12] = ATG_TAL_CIS: Attagene CIS-FACTORIAL HepG2 Assay for human TAL Basal Promoter (AID 2282966); settings: HepG2 Attagene cis-factorial TAL promoter reporter; actives raise or lower the signal;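 further: background control endpoint measuring basal TAL promoter reporter mRNA not a specific factor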
Outline: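 Transiently transfected HepG2 (cis-regulated reporter units), 24 h treatment, mRNA read by fluorescent CE after RT-PCR; bidirectional fit, DMSO baseline.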

[13] = ATG_TGFb_CIS: Attagene CIS-FACTORIAL HepG2 Assay for human Transforming Growth Factor (TGF) (AID 2282967); settings: HepG2 Attagene CIS TGFb reporter, mRNA transcription; actives raise or lower the signal
Outline: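 Endogenous TGFB1-linked transcription factor activity read as reporter mRNA via RT-PCR and capillary electrophoresis, 24 h after dosing transiently transfected HepG2 cells. Gain or loss of signal fitted relative to DMSO.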

[14] = ATG_VDRE_CIS: Attagene CIS-FACTORIAL HepG2 Assay for human Vitamin D Receptor Element (VDRE) (AID 2282968); settings: HepG2 VDRE cis-reporter transcription, actives raise or lower the signal
Outline: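 Measures endogenous factor activity through cis-element-driven reporter transcripts in transiently transfected HepG2. Cells are treated 24 h; reporter mRNA is quantified by RT-PCR and capillary electrophoresis; fitting is bidirectional.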

[15] = target: Nuclear receptor subfamily 1 group I member 3 (Homo sapiens) (UniProt Q14994); assay: ATG_CAR_TRANS: Attagene TRANS-FACTORIAL HepG2 Assay for human Constitutive Androstane Receptor (CAR) (AID 2282969; active means hit-call score of the fitted dose curve at least 0.9, where 1 is the maximum;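 further: activators raise reporter mRNA above DMSO so AC50 marks induction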); settings: HepG2 Attagene TRANS-FACTORIAL CAR reporter
Outline: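 Signal is reporter mRNA induction relative to DMSO, measured 24 h after dosing by RT-PCR with fluorescent primer extension and capillary electrophoresis. Human HepG2 liver cells carried transiently transfected chimeric NR-Gal4/GAL4-UAS reporter constructs.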

[16] = target: Estrogen receptor (Homo sapiens) (UniProt P03372); assay: ATG_ERa_TRANS: Attagene TRANS-FACTORIAL HepG2 Assay for human Estrogen Receptor alpha (ERa) (AID 2282970; active means hit-call score of the fitted dose curve at least 0.9, where 1 is the maximum); settings: HepG2 Attagene TRANS ERa GAL4 reporter, mRNA
Outline: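 One of 30 multiplexed endpoints from a HepG2 TRANS system, this one reports ERa-Gal4-driven reporter mRNA. Transcripts were quantified 24 hours post-dosing by fluorescent RT-PCR and capillary electrophoresis, with activity scored as induction over DMSO.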

[17] = target: X-box-binding protein 1 (Homo sapiens) (UniProt P17861); assay: ATG_Xbp1_CIS: Attagene CIS-FACTORIAL HepG2 Assay for human X-box Binding Protein 1 (XBP1) (AID 2282972); settings: HepG2 XBP1 cis-element reporter, Attagene multiplex; actives raise or lower the signal
Outline: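 Changes in reporter transcript abundance, read by RT-PCR and capillary electrophoresis, reflect endogenous transcription factor activity. Transfected HepG2 cells received compound for 24 hours; DMSO defined baseline for bidirectional analysis.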

[18] = ATG_M_19_TRANS: Attagene TRANS-FACTORIAL HepG2 Assay for M19 Transcription Factor (Internal Marker) (AID 2282974; active means hit-call score of the fitted dose curve at least 0.9, where 1 is the maximum); settings: HepG2 Attagene TRANS-FACTORIAL M19 internal marker reporter
Outline: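 24 h chemical exposure of transiently transfected HepG2 (MRTU library). RNA → oligo(dT) RT → PCR → 6-FAM labelling → HpaI cut → CE fluorescence. Positive-direction fit vs DMSO baseline; background internal-marker readout.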

[19] = target: Steroid hormone receptor ERR1 (Homo sapiens) (UniProt P11474); assay: ATG_ERRa_TRANS: Attagene TRANS-FACTORIAL HepG2 Assay for human Estrogen-Related Receptor alpha (ERRa) (AID 2282971; active means hit-call score of the fitted dose curve at least 0.9, where 1 is the maximum); settings: HepG2 Attagene TRANS reporter, ERRa transactivation
Outline: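 HepG2 cells transiently transfected with multiplexed GAL4-UAS reporter units reading chimeric ERRa-Gal4 activity; 24 h compound exposure. Reporter mRNA measured by RT-PCR, 6-FAM labelling, HpaI digest and capillary electrophoresis; gain of signal fitted versus DMSO baseline.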

[20] = target: Androgen receptor (Homo sapiens) (UniProt P10275); assay: ATG_AR_TRANS: Attagene TRANS-FACTORIAL HepG2 Assay for human Androgen Receptor (AR) (AID 2282973; active means hit-call score of the fitted dose curve at least 0.9, where 1 is the maximum); settings: HepG2 Attagene TRANS-FACTORIAL AR reporter transcription
Outline: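 HepG2 cells transiently transfected with multiplexed GAL4-UAS reporter units and chimeric NR-Gal4 fusion; 24 h compound exposure. Reporter mRNA measured by RT-PCR, 6-FAM labelling, HpaI digestion and capillary electrophoresis; gain-of-signal fitted relative to DMSO baseline.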

Measured: AC50

Sequence of Transcription factor Sp1 (Homo sapiens) (P08047 whole entry, looked up): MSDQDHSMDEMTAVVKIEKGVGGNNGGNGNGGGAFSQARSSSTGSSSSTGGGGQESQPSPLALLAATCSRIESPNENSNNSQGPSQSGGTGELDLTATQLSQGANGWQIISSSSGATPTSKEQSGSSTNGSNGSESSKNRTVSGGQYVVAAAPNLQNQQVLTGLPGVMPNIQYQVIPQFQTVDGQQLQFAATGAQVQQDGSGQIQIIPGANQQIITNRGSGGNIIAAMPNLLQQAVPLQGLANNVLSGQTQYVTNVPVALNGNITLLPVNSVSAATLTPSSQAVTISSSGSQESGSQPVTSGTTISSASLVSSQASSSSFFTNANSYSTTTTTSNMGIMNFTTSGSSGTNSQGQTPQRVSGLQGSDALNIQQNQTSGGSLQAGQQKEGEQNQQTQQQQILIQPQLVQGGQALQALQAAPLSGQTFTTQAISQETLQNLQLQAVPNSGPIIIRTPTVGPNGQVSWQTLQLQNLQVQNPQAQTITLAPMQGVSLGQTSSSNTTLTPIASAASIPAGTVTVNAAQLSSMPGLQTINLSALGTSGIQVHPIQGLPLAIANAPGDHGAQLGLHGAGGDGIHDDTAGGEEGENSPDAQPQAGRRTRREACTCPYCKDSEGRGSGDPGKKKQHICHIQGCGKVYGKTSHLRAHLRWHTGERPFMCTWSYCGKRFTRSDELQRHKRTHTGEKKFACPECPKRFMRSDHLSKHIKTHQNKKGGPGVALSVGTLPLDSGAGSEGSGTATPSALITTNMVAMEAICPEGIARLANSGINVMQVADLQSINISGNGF
Sequence of Steroid hormone receptor ERR1 (Homo sapiens) (P11474 whole entry, looked up, the tested form may be a part): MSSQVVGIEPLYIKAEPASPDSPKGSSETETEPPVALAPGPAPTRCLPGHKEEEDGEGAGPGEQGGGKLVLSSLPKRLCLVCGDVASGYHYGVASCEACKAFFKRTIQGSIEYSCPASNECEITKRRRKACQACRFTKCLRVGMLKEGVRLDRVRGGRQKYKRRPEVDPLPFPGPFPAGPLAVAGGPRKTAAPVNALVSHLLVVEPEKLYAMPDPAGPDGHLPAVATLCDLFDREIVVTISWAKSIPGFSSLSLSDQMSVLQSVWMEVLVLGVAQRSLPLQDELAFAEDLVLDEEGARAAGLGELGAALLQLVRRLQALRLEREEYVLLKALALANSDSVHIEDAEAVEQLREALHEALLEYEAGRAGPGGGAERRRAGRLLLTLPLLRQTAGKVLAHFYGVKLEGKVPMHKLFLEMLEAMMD
Sequence of X-box-binding protein 1 (Homo sapiens) (P17861 whole entry, looked up): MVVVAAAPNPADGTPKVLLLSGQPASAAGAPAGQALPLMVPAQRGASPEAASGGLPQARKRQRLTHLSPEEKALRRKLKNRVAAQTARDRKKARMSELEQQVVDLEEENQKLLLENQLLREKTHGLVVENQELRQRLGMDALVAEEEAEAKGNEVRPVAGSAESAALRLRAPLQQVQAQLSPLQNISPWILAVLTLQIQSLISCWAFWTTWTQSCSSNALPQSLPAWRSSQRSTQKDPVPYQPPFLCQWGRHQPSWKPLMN
Sequence of Signal transducer and activator of transcription 3 (Homo sapiens) (P40763 whole entry, looked up): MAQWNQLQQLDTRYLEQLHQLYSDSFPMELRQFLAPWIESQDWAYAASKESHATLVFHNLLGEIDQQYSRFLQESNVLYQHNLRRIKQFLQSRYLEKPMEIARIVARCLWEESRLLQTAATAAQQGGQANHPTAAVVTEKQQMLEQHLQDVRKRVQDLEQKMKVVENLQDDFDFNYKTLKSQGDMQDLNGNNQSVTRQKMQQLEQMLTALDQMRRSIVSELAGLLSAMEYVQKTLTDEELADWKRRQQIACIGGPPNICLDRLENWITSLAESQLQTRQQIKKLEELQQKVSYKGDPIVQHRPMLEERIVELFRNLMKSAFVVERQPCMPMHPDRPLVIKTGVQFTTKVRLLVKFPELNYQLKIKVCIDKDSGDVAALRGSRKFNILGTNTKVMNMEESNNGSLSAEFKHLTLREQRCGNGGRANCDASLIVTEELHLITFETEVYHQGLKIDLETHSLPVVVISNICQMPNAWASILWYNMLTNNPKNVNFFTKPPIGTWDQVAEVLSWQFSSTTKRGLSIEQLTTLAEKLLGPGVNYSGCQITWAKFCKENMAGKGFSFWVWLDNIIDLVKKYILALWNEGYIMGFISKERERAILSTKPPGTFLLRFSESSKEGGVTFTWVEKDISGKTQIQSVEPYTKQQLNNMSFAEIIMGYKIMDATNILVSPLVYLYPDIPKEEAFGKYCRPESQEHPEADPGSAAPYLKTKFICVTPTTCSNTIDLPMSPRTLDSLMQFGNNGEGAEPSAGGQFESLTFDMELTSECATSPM
Sequence of Nuclear receptor subfamily 1 group I member 3 (Homo sapiens) (Q14994 whole entry, looked up, the tested form may be a part): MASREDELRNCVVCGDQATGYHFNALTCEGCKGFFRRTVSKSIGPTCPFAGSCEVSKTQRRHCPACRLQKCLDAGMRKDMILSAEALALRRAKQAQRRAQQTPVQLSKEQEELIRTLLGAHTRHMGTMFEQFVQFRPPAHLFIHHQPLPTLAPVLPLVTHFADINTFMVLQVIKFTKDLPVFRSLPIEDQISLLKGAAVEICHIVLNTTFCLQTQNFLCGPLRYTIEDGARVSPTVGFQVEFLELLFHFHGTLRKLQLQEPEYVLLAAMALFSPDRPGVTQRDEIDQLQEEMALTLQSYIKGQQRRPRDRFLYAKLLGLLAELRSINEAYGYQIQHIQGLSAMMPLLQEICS
Sequence of Estrogen receptor (Homo sapiens) (P03372 whole entry, looked up, the tested form may be a part): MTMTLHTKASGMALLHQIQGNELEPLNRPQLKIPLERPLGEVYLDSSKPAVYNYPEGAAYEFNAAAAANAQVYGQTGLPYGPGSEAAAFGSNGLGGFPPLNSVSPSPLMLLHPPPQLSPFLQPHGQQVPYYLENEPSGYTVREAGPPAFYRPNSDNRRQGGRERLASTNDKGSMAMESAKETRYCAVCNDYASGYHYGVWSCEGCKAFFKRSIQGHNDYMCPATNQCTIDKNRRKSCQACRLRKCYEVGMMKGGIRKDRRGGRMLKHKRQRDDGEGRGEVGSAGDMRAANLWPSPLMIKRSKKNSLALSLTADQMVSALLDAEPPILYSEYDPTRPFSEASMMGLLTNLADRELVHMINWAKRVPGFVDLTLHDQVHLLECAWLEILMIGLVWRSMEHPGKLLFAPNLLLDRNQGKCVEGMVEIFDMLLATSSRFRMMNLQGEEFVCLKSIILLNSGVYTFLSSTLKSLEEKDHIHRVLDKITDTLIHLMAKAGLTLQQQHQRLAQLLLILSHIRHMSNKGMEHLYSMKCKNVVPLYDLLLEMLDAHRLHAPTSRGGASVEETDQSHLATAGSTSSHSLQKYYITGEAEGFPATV
Sequence of Paired box protein Pax-6 (Homo sapiens) (P26367 whole entry, looked up): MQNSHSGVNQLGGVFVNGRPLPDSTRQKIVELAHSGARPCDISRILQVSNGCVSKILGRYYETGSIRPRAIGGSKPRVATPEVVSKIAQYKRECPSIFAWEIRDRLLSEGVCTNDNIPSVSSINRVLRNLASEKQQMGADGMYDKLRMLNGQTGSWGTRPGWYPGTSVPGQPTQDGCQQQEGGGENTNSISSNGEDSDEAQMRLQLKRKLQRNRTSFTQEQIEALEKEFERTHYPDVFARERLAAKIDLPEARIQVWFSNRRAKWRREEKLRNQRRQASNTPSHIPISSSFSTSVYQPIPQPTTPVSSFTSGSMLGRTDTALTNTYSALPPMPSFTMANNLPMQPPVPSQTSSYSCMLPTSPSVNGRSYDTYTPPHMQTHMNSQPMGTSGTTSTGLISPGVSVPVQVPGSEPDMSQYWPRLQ
Sequence of Androgen receptor (Homo sapiens) (P10275 whole entry, looked up, the tested form may be a part): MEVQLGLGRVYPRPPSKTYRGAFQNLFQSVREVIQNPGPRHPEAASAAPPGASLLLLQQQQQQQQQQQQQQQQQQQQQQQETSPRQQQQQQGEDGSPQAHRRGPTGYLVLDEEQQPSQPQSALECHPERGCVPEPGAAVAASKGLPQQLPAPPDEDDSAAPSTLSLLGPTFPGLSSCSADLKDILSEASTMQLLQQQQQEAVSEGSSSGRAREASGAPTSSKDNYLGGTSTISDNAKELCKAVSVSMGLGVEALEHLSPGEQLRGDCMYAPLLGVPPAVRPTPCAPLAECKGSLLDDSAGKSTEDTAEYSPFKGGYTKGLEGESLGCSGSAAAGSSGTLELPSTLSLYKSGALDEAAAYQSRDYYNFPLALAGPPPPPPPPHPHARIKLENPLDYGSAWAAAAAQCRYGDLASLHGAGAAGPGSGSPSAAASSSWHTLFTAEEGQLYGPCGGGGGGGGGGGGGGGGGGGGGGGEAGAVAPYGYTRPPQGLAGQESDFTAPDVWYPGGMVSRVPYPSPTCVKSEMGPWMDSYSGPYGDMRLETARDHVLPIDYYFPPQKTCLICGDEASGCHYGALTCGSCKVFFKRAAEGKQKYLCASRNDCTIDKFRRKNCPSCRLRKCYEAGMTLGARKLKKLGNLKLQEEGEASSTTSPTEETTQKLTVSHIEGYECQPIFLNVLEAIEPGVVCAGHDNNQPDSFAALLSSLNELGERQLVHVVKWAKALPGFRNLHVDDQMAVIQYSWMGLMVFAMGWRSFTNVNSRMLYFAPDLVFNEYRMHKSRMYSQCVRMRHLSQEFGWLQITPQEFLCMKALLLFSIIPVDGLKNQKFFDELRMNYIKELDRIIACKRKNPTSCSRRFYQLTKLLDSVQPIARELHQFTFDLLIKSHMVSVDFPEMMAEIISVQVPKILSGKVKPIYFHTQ

COP(=S)(OC)Oc1ccc([N+](=O)[O-])cc1
not listed: [19] | [20]
inactive: all other assays above

C[C@H]1[C@H](c2ccc(Cl)cc2)SC(=O)N1C(=O)NC1CCCCC1
active: [1] 27.2 µM | [3] 1.93 µM | [5] 17.5 µM | [14] 13.7 µM
not listed: [4] | [18] | [19] | [20]
inactive: all other assays above

CC(C)N(C(=O)COc1nnc(C(F)(F)F)s1)c1ccc(F)cc1
active: [1] 11.5 µM | [3] 7.54 µM | [17] 29.7 µM
not listed: [14] | [15] | [19] | [20]
inactive: all other assays above

O=C(O)COc1ccc(Cl)cc1Cl
not listed: [1] | [4] | [5] | [15] | [16] | [19] | [20]
inactive: all other assays above

CNC(=O)/C=C(\C)OP(=O)(OC)OC
not listed: [5] | [18] | [19] | [20]
inactive: all other assays above

O=C(O)C(F)(F)C(F)(F)C(F)(F)C(F)(F)C(F)(F)C(F)(F)C(F)(F)F
inactive: [2] | [3] | [6] | [7] | [8] | [9] | [10] | [11] | [12] | [13] | [14] | [17] | [18]
active: [3] 34.1 µM and 41 µM and 41.5 µM | [11] 221 µM and 231 µM

CC1(c2ccc(Oc3ccccc3)cc2)OC(=O)N(Nc2ccccc2)C1=O (centres undefined)
active: [3] 2.24 µM | [4] 1.21 µM | [14] 2.16 µM
not listed: [15] | [20]
inactive: all other assays above

C#CCN1C(=O)COc2cc(F)c(N3C(=O)C4=C(CCCC4)C3=O)cc21
active: [3] 23.8 µM | [4] 12.5 µM
not listed: [5] | [19]
inactive: all other assays above

O=S(=O)(O)C(F)(F)C(F)(F)C(F)(F)C(F)(F)C(F)(F)C(F)(F)C(F)(F)C(F)(F)F
active: [5] 133 µM | [6] 52.8 µM | [7] 26.5 µM and 53.3 µM | [8] 68.7 µM | [10] 55.9 µM | [13] 62.2 µM [middle of 9 runs] | [18] 100 µM
inactive: [2] | [5] | [6] | [7] | [8] | [9] | [10] | [11] | [12] | [13] | [14] | [19] | [17] | [18]

CCC(C)(NC(=O)c1cc(Cl)c(C)c(Cl)c1)C(=O)CCl (centres undefined)
active: [3] 1.58 µM
not listed: [14] | [20]
inactive: all other assays above

CCOCN(C(=O)CCl)c1c(C)cccc1CC
active: [3] 0.468 µM
not listed: [4] | [20]
inactive: all other assays above

CCN(CC)C(=O)SCc1ccc(Cl)cc1
active: [3] 4.49 µM | [5] 19 µM | [14] 24.8 µM | [16] 32.4 µM
not listed: [1] | [4] | [15] | [20]
inactive: all other assays above

ClC1C(Cl)C(Cl)C(Cl)C(Cl)C1Cl (centres undefined)
inactive: [2] | [4] | [6] | [7] | [8] | [9] | [10] | [11] | [12] | [13] | [19] | [17] | [18]
active: [3] 2.93 µM [middle of 4 runs] | [7] 100 µM and 70.3 µM | [8] 67.6 µM | [12] 100 µM | [17] 42.6 µM

CCOc1nc(NC)nc(NC(=O)NS(=O)(=O)c2ccccc2C(=O)OC)n1
not listed: [16] | [20]
inactive: all other assays above
